The list is not random: actives were taken first. Their share in the collection is about 2.8%.
SNCA expr inh: inhibitors of alpha-synuclein (SNCA) gene expression; Potency, µM (titrated, usually from 57.2 µM), for the others: at the highest dose activity change, negative = inhibition, most hits filed as inhibitors; actives 0.17% (n = 140,000); HEK-293 SNCA-luciferase knock-in, luminescence, 24 h;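 note: potency is the fitted concentration of half-maximal effect; plate controls were DMSO cells for no effect and cell-free wells for full effect; nearly all actives have a fitted effect of over 45% in size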
KDM5B inh: blocks human KDM5B histone demethylase activity | Q9UGL1 | KDM5B demethylase, FDH-coupled NADH fluorescence (FDH is formaldehyde dehydrogenase) | Potency, µM (doses to about 57.7 µM), hits mostly inhibitors | actives 2.6% (n = 220,000) | AID 1347165; note: potency is the fitted concentration of half-maximal effect; 0% is about no effect; nearly all actives have a fitted effect of over 70% in size
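KDM5BΔAP (200 nM final) in 50 mM HEPES pH 7.5, 0.01% Tween-20 was preincubated 10 min at RT with compound over a concentration range. Substrate mix (H3K4me3 12.5 µM, α-KG 25 µM, Fe²⁺, ascorbate, NAD⁺, FDH) was added, and NADH fluorescence change over 30 min gave dose-response curves.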
IP6K1 inhibitor: blocks human inositol hexakisphosphate kinase 1; IP6K1 kinase, ADP-Glo luminescence, 2 h; active compounds read low; actives 0.81% (n = 140,000); activity change, % (series mostly up to about 58 µM); in the data active = activity change below about -25%; note: % is set by controls: 0 for no effect and ±100 for the full control effect
Target sequence (Q92551 whole entry, looked up): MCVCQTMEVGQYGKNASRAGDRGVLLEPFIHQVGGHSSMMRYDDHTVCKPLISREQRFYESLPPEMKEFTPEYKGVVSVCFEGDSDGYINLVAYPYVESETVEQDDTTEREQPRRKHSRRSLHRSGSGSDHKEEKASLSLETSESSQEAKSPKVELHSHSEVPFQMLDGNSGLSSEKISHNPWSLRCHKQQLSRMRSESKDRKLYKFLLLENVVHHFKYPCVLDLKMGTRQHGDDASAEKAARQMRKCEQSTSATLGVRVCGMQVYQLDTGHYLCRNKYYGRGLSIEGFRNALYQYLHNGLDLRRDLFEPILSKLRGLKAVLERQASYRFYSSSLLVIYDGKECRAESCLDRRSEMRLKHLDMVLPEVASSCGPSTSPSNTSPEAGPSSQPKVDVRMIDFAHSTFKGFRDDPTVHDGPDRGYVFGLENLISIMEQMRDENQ
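ADP-Glo luminescence measures ADP made by human IP6K1 during a 2 h RT reaction with ATP/IP6 (mix at 1.3 mM/130 uM); top library doses 57.5 and 19.1 uM final.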
HEK293 viab: reduces viability of HEK-293 SNCA reporter cells; HEK-293-SNCA-luc viability, GF-AFC fluorescence, 24 h; Potency, µM (highest dose often 57.1 µM), for inactives: at the top dose activity change, negative = cytotoxicity, hits mostly cytotoxic; actives 0.12% (n = 150,000); AID 1671193;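 note: potency is the fitted concentration of half-maximal effect; 0% = DMSO-treated cells and -100% = medium-only wells without cells; nearly all actives have a fitted effect of over 30% in size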
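Cytotoxicity counterscreen: after 24 h compound treatment of genome-edited SNCA-luciferase HEK-293 cells, live-cell protease substrate GF-AFC read by fluorescence after 30 min; activity scaled between DMSO (0%) and medium-only (-100%), curves Hill-fitted.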
An asterisk follows results filed as active; i = inactive; ? = inconclusive; . = no result shown; [ ] = another dose, or the depositor's remark. Unless noted, calls come from the whole dose curve; as a rule, active = well fitted curve in the direction sought with a large enough effect; inconclusive = small, poorly fitted or top-dose-only effect, or another doubt; inactive = no such curve, though single readings can be large; an effect the other way counts as inactive or inconclusive.

SMILES | SNCA expr inh | KDM5B inh | IP6K1 inhibitor | HEK293 viab
CCn1cc(Cl)c(C(=O)N2CCc3c(nc4cc(-c5ccccc5)[nH]n4c3=O)C2)n1 | -1% | 25µM* | 26 | 14%
Cn1ncc2c(C(=O)NCC3CC3)cc(-c3ccccc3C(F)(F)F)nc21 | . | . | 9 | .
CC(C)(C)n1cc(-c2cc(C(=O)N3C[C@H]4CC[C@H]3C4)c3ccccc3n2)cn1 | 23% | 32µM* | 34 | -12%
CCOC(=O)[C@H]1[C@@H](O)C(=O)N(Cc2ccccc2)C12CCN(C(=O)c1cc3ccccc3s1)CC2 | . | . | 19 | .
CC(C)(C)CC(=O)NCC(=O)N1CCN(c2ccccn2)CC1 | 2% | 28µM* | 4 | 4%
COC[C@@H]1CN(c2cnccn2)C[C@H]1C(=O)NCCCn1cccn1 | -1% | 20µM* | 14 | 4%
Cc1cn2nc(C(=O)NCc3cccnc3)cc2c(N2CCCC2)n1 | -21% | i | -14 | 6%
CC(C)c1noc([C@@H]2C[C@@H](O)CN2Cc2cc3ccccc3o2)n1 | 6%[87.6 µM] | 40µM* | 6 | 2%[87.6 µM]
CCOC(=O)c1ccc(CNC(=O)N2CCC[C@H](n3c(=O)n(C)c4cccnc43)C2)cc1 | -18% | . | -5 | 7%
COc1ccc(CCNC(=O)c2ccc3c(c2)N(Cc2ccccc2)C(=O)CS3=O)cc1OC (centres undefined) | . | i | . | .
CC(=O)Nc1cc(C(=O)N2CCN(C3CCCCC3)CC2)c2ccc(C)nc2c1 | 4% | ? | 20 | 6%
O=C(c1ccccc1F)N1CCN(c2ccc3nnc(C4CC4)n3n2)CC1 | . | . | 29 | .
CNc1ccc(-c2noc([C@@H]3CCCN3Cc3cccc(OC)c3)n2)cn1 | 41%[87.6 µM] | ? | 1 | -8%[87.6 µM]
O=C(NCC1CCCCC1)C1CCN(c2nccc(Nc3ccccc3Cl)n2)CC1 | ? | . | 6 | -11%[12.5 µM]
O=[S+]1([O-])NC2(CCN(CC3CC3)CC2)COc2ccccc21 | -24% | ? | 15 | 6%
Cc1ccc(C)c(C(=O)NCc2nnc3cc(-c4nc(C)no4)ccn23)c1 | -4% | 25µM* | 6 | 10%
O=C1CCC(CNC(=O)c2nc(-c3ccccc3)cc3[nH]ccc23)N1 (centres undefined) | 24%[87.6 µM] | 32µM* | -19 | 10%[87.6 µM]
O=C1CN(C(=O)Cc2c[nH]c3ncc(-c4ccccc4)cc23)CCN1 | 6%[87.6 µM] | 40µM* | -5 | 9%[87.6 µM]
COc1ccccc1-c1cccc(C(=O)N2CCC[C@H]2C(=O)NCc2cccc(C(F)(F)F)c2)c1 | -21% | . | -6 | 0%[12.5 µM]
COc1ccc(-c2nc3cnccn3c2NCCC(=O)N2CCCC(C)C2)cc1 (centres undefined) | 21% | 28µM* | -3 | ?
COc1ccc(-c2nc(-c3c(C)noc3C)cc3c2cc(C)n3C)cn1 | 21%[87.6 µM] | 35µM* | -21 | 1%[87.6 µM]
COc1ccc(-c2onc(C)c2C(=O)NCCSCc2ccco2)cc1 | 12% | 22µM* | 7 | 21%
Cc1ccc2c(n1)N(C)[C@H](CO)CCN(C(=O)Nc1ccccc1)C2 | 26%[87.6 µM] | i | -9 | -6%[87.6 µM]
COc1cc(CNC(=O)c2cc(-c3ccc(F)cc3)cc3ncn(C)c23)ccn1 | 24%[87.6 µM] | 32µM* | 7 | -11%[87.6 µM]
O=C(NC1CC1)c1cc(SCC(=O)N2CCOCC2)nc2ccccc12 | . | i | . | .
SMILES | SNCA expr inh | KDM5B inh | IP6K1 inhibitor | HEK293 viab
C1CC(COCCc2noc(C3CNC3)n2)CCO1 | ? | ? | 0 | 4.5µM*
CC(C)c1ccc(C(=O)Cn2cnc3c2c(=O)n(C)c(=O)n3C)cc1 | . | i | . | .
OCc1ccc(CN2CCC[C@H]2c2nc(-c3ccc(N4CCOCC4)nc3)no2)o1 | -2%[87.6 µM] | ? | 2 | -1%[87.6 µM]
CCOC(=O)c1ccc(NC(=O)Cn2c(N(C)Cc3ccccc3)nc(C)cc2=O)cc1 | -13% | i | 9 | 13%
c1ccc(CCc2noc(-c3ccc(NCCN4CCCC4)nc3)n2)cc1 | 85% | ? | 16 | 9%
O=C(O)c1cccc(OCc2ccc(Cl)cc2)c1 | . | i | . | .
CC(=O)N1CCC(N2CCC[C@H]2c2nc(-c3ccnc(N4CCC(C(N)=O)CC4)c3)no2)CC1 | 3% | 22µM* | 13 | 4%
COc1ccc2[nH]c3c(c2c1)CCNC31CCN(C(=O)c2cccn2C)CC1 | 25µM* | ? | -2 | 1%[12.5 µM]
COc1ccc(C(=O)N2CCC(N3CCNC3=O)CC2)cc1 | 31%[87.6 µM] | 89µM* | -22 | -2%[87.6 µM]
Cc1cc2cc(-c3c(C)noc3C)nc(Nc3ccc(Cl)cc3)c2o1 | -13%[87.6 µM] | 22µM* | 16 | -15%[87.6 µM]
Cn1ncc2c(C(=O)Nc3ccc(Cl)cc3)cc(-c3ccccc3C(F)(F)F)nc21 | . | . | 10 | .
CCOc1ccccc1CNC(=O)c1noc(-c2ccc3c(c2)OCO3)n1 | 11% | 32µM* | 15 | 2%
O=C(NCc1ccc(Cl)cc1)c1cc(-c2ccc(Cl)cc2Cl)c2nncn2n1 | -1% | . | 4 | -12%[12.5 µM]
Cn1nccc1-c1cc2c(cn1)CN(Cc1ccncc1)CCN2 | ? | 35µM* | -10 | 12%[87.6 µM]
N#CC1CCN(C(=O)c2cc(Br)cn3ccnc23)CC1 | -12%[87.6 µM] | 40µM* | 2 | 2%[87.6 µM]
O=C(c1ccccc1)N1CCC(n2cc(-c3nc(-c4ccccc4)no3)nn2)CC1 | 34% | i | 0 | -2%
O=C1[C@@H]2C[C@@H](CN2Cc2ccccc2)Oc2ccccc2N1Cc1ccccc1 | -30%[87.6 µM] | ? | 11 | -17%[87.6 µM]
COc1ccc(-c2cnc3[nH]cc(CC(=O)N4CCOCC4)c3c2)cn1 | 43%[87.6 µM] | ? | -12 | -5%[87.6 µM]
CC(Cc1ccncc1)Nc1nccc(-c2cnn(-c3ccccc3)c2)n1 (centres undefined) | 2% | 32µM* | 0 | -16%
CN(C)Cc1cccc(-c2cc3c(ccn3Cc3cccnc3)c(C3=CCOCC3)n2)c1 | 9%[87.6 µM] | 40µM* | 21 | -29%[87.6 µM]
COC(=O)[C@@H]1Cc2c([nH]c3ccccc23)[C@H]2C[C@@H](NCCN(C)C)C[C@@H](c3ccc(F)cc3)N21 | -10% | 25µM* | 3 | -17%
CC(=O)N1CCN(C(=O)c2cnc(N)nc2-c2ccccc2)CC(O)C1 (centres undefined) | -19% | 25µM* | 5 | 5%
COc1ccc(CNC(=O)C[C@@H]2c3nc(NC(=O)c4cccs4)sc3C[C@@H]3[C@](C)(CO)[C@H](O)CC[C@]32C)cc1 | -19% | 25µM* | -9 | -6%
CCCCNC(=O)c1cc2n(n1)CC(c1ccc3c(c1)OCO3)OC2 (centres undefined) | -6% | i | 25 | -4%
COc1ccc(N2CC(c3noc(-c4ccc5c(c4)OCO5)n3)CC2=O)cc1OC (centres undefined) | 0% | ? | -8 | 0%
Clc1ccccc1C1Cn2cnc(-c3nc(-c4ccccn4)no3)c2CO1 (centres undefined) | 114% | i | 0 | 4%
Cc1cc(C2CCC2)nc(N2C[C@@H](C)[C@@](C)(O)C2)n1 | ? | 28µM* | 3 | 2%
